# Tests used:
# Details in all cases: concentration: 1 μM, replicates: in singlicate; n = 1
# [1] = test system: T1, BIKE
# T1 construct: gene BMP2K
# [2] = test system: BLK
# [3] = test system: BMPR1A
# [4] = test system: BMPR1B
# [5] = test system: BMPR2
# [6] = test system: BMX
# [7] = test system: BRAF
# [8] = test system: T2, BRK
# T2 construct: gene PTK6
# [9] = test system: BRSK1
# [10] = test system: BRSK2
# [11] = test system: BTK
# [12] = test system: BUB1
# [13] = test system: CAMK1B
# [14] = test system: CAMK1D
# [15] = test system: CAMK1G
# [16] = test system: CAMK1
# [17] = test system: CAMK2A
# [18] = test system: CAMK2B
# [19] = test system: CAMK2D
# [20] = test system: CAMK2G
# 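Also: KINOMEscan kinase panel screen.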
Structure (SMILES),%Inh [1] [%],%Inh [2] [%],%Inh [3] [%],%Inh [4] [%],%Inh [5] [%],%Inh [6] [%],%Inh [7] [%],%Inh [8] [%],%Inh [9] [%],%Inh [10] [%],%Inh [11] [%],%Inh [12] [%],%Inh [13] [%],%Inh [14] [%],%Inh [15] [%],%Inh [16] [%],%Inh [17] [%],%Inh [18] [%],%Inh [19] [%],%Inh [20] [%]
COc1cccc(CNC(=O)NC2CCN(c3ccnc(Nc4ccc(F)cc4)n3)C2)c1 (stereo not shown) [GSK1379723],19,0,0,0,3,7,10,17,0,0,0,27,23,14,0,14,0,0,0,82
COc1ccc(CSc2nnc(-c3ccc4ncsc4c3)o2)cc1C(F)(F)F,0,0,17,0,0,0,0,0,0,0,0,0,0,23,2,1,0,0,0,0
Cc1c(Cn2c(C)c(C)n3c(=O)cc(N4CCOCC4)nc23)cccc1C(F)(F)F [GSK2328680],2,29,6,0,5,14,0,6,0,0,0,2,0,5,2,7,0,0,0,15
Cc1ccccc1Cn1ccn2c(=O)cc(N3CCOCC3)nc12 [GSK2269905],16,10,0,0,0,3,0,22,0,98.6,0,0,0,0,3,2,0,0,20,47
NS(=O)(=O)c1cccc(N/C=C2\C(=O)Nc3ccc(S(=O)(=O)Cc4c(Cl)cccc4Cl)cc32)c1 [GSK398099],0,0,0,0,8,0,0,2,0,0,0,34,23,17,26,27,0,0,26,16
O=C(Nc1n[nH]c2nc(-c3cccs3)c(Br)cc12)C1CCCC1 [SB-743341],12,0,28,19,46,14,7,12,63,66,26,0,0,16,0,18,9,12,2,0
O=C(Nc1n[nH]c2nc(-c3cccs3)c(Br)cc12)C1CC1 [SB-735297],26,0,0,0,26,9,0,0,66,53,0,0,0,0,0,0,100,100,10,11
COc1ccc2cc(-c3nc(-c4ccccc4C(C)C)[nH]c3-c3ccncc3)ccc2c1 [SB-660566],0,0,17,0,5,0,6,22,4,10,0,89,31,7,0,7,0,0,2,4
